# Results taken from PubChem BioAssay AID743088 (The Scripps Research Institute Molecular Screening Center, 2013).
# Unmarked numbers belong to inactive results.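 The calls were made as follows: active = binding inhibited by at least 50%, or stimulated by at least 50%, shown as inhibition of -50% or lower; inactive = the rest.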
# System: Potassium Channel KATP
# Test: off-target binding across receptor panel, profiling panel, selectivity assay for AVPR1a antagonist project, biochemical, Panlabs HitProfilingScreen (AID 743088)
# Settings: Panlabs radioligand binding panel, 30 targets, at 10 µM, hits give high values
smiles,measurement,value
O=C(C1CCN(c2ccc(Cl)cn2)CC1)N(CC1CC1)c1ccc(Cl)cc1,inhibition of binding,19%
